Laboratory results reported in PubChem BioAssay (Tox21).
Results filed as inconclusive are left out. Active and inactive are the calls of the source. Unless noted, calls come from the whole dose curve; as a rule, active = well fitted curve in the direction sought with a large enough effect in the repeat runs; inconclusive = weak or mixed curves; inactive = no such curve, though single readings can be large; an effect the other way counts as inactive or inconclusive.

Legend:
[1] = A CellTox Green Cytotoxicity Assay to monitor cytotoxicity in HepG2 cells - 8 hour (AID 1224890); note: nearly all actives have a fitted effect of over 45% in size
Outline: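 First, HepG2 cells (600/well) mixed with reagent were plated; second, after 5 h at 37 C they received compounds via pintool; third, fluorescence was measured at 0 h through 40 h at 8 h intervals.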

[2] = qHTS assay to identify small molecule antagonists of the estrogen receptor alpha (ER-alpha) signaling pathway using the BG1 cell line in the presence of 0.1 nM 17-beta-estradiol - cell viability counter screen (AID 1259241); note: nearly all actives have a fitted effect of over 40% in size
Outline: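 CellTiter-Fluor read (30 min, 37C) on ER-alpha/ERE-luc VM7Luc4E2 cells; 22 hr compound treatment; agonist 0.1 nM E2 final; same-well multiplex.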

[3] = qHTS assay to identify small molecule antagonists of the androgen receptor (AR) signaling pathway using the MDA cell line in the presence of 0.5 nM R1881 - cell viability counter screen (AID 1259242); note: nearly all actives have a fitted effect of over 45% in size
Outline: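 qHTS format. MDA-kb2 (MMTV-luc, AR/GR responsive) + cpd + 0.5 nM R1881 final, 16 hr 37C/0% CO2 → CellTiter-Fluor 30 min → fluorescence intensity.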

[4] = target: Estrogen receptor (Homo sapiens) (UniProt P03372); experiment: qHTS assay to identify small molecule antagonists of the estrogen receptor alpha (ER-alpha) signaling pathway using the BG1 cell line in the presence of 0.1 nM 17-beta-estradiol (AID 1259244); note: nearly all actives have a fitted effect of over 50% in size
Chain of Estrogen receptor (Homo sapiens) (P03372 whole entry, looked up): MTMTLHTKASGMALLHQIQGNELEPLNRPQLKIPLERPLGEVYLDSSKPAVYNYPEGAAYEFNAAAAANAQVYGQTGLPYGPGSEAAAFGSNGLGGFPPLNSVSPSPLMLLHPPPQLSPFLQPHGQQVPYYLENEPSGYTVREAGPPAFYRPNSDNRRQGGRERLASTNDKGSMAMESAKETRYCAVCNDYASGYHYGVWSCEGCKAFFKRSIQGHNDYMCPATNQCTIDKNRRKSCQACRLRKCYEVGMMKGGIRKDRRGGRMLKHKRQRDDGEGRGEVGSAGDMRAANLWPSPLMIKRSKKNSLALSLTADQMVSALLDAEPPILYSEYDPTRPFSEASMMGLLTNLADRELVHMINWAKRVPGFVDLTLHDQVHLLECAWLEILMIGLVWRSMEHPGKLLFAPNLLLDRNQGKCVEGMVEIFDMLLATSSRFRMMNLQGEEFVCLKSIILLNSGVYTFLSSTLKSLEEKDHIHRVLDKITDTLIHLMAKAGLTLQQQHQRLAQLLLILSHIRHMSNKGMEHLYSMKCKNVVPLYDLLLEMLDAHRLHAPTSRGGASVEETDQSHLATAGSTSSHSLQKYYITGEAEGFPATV
Outline: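 Reporter is a stably transfected luciferase under four estrogen responsive elements in VM7Luc4E2 cells expressing native full-length ER-alpha; inhibition of 0.1 nM (final) 17beta-estradiol-driven signal over 22 h is read by luminescence.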

[5] = qHTS assay to identify small molecule HDAC inhibitors - cell viability counter screen (AID 1259365); note: series mostly up to about 92 µM; nearly all actives have a fitted effect of over 50% in size
Outline: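 To flag cytotoxic hits, 1,500 wild-type HCT-116 cells per well, plated the day before, receive test compounds for 2hr at 37 C before CellTiter-Glo reagent and a luminescence read.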

[6] = qHTS assay to identify small molecule agonists of the sonic hedgehog signaling (Shh) pathway - cell viability counter screen (AID 1259366); note: nearly all actives have a fitted effect of over 50% in size
Outline: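 Fluorescence from CellTiter-Fluor reports live cells in this counter screen. NIH/3T3-derived Gli1-Luc reporter cells receive test compounds for 24hr at 37C; reagent goes in at 23hr.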

[7] = qHTS assay to identify small molecule antagonists of the sonic hedgehog signaling (Shh) pathway - cell viability counter screen (AID 1259367); note: nearly all actives have a fitted effect of over 55% in size
Outline: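 Conditioned medium drove Shh signaling in 3T3 Gli1-Luc cells exposed to compounds at 37C and 5% CO2. Viability was determined from CellTiter-Fluor fluorescence, with reagent incubated 1 hr after 23 hr of treatment.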

[8] = qHTS assay to identify small molecule agonists of the sonic hedgehog signaling (Shh) pathway (AID 1259368; calls by dose curve;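 note: NIH/3T3-derived 3T3Gli1-Luc cells carrying a stable Gli1-driven firefly luciferase reporter; series mostly up to about 92 µM; nearly all actives have a fitted effect of over 15% in size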)
Outline: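 Quantitative high-throughput format using a Gli1-driven firefly luciferase reporter line derived from NIH/3T3 cells. After a 24 hr compound treatment at 37 C and 5% CO2, luminescence reported Gli1 response element activity.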

[9] = qHTS assay to identify small molecule antagonists of the sonic hedgehog signaling (Shh) pathway (AID 1259369; calls by dose curve; note: nearly all actives have a fitted effect of over 45% in size)
Outline: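 Stable Gli1-Luc reporter NIH/3T3 clone; quantitative HTS in stimulated mode with conditioned medium. Luminescence measured after 24hr compound treatment at 37 C.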

[10] = qHTS assay to identify small molecule agonists of the androgen receptor (AR) signaling pathway in the presence of an antagonist - cell viability counter screen (AID 1259379);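 note: MDA-kb2 human breast cancer cells carrying an MMTV luciferase reporter; series mostly up to about 92 µM; nearly all actives have a fitted effect of over 25% in size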
Outline: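 Nilutamide-containing (3.0uM final) MDA-kb2 cultures, 3,000 cells/well, were treated with compounds across 15 concentrations. After 16 hr at 37C with no CO2, cell viability was determined by CellTiter-Fluor fluorescence in the luciferase assay wells.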

[11] = qHTS assay to identify small molecule agonists of the estrogen receptor beta (ER-beta) signaling pathway - cell viability counter screen (AID 1259380); note: nearly all actives have a fitted effect of over 30% in size
Outline: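 Steps: plate ER-beta-UAS-bla HEK293T cells, rest 6 hr; add compounds in DMSO; incubate 16 hr at 37C, 5% CO2; add FRET substrate 2 hr; add CellTiter-Glo, wait 30 min at room temperature; read luminescence.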

[12] = target: Estrogen receptor (Homo sapiens) (UniProt P03372); experiment: qHTS assay to identify small molecule agonists of the estrogen receptor alpha (ER-alpha) signaling pathway in the presence of an antagonist (AID 1259383; calls by dose curve; note: top concentration of the series differs between compounds; nearly all actives have a fitted effect of over 15% in size)
Outline: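 Readout was ERE-driven luciferase luminescence in VM7Luc4E2 cells, which express full-length ER-alpha endogenously. Compounds were tested at 15 concentrations for 22hr alongside 10.0nM ICI-182,780 (final concentration).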

[13] = qHTS assay to identify small molecule agonists or antagonists of the thyroid stimulating hormone receptor (TSHR) signaling pathway - wild type cell line counter screen (AID 1259384; calls by dose curve)
Outline: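 Wild-type HEK293 cells were plated 18 h at 37 C/5% CO2, pin-dosed with compound plus Ro20-1724 medium, held 30 min at room temperature, then given cAMP-d2 and anti-cAMP-cryptate; fluorescence was read after 1 h. Fifteen concentrations, triplicate.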

[14] = target: Estrogen receptor beta (Homo sapiens) (UniProt Q92731); experiment: qHTS assay to identify small molecule antagonists of the estrogen receptor beta (ER-beta) signaling pathway (AID 1259378; active = well fitted inhibition curve with a large enough effect in the signal ratio in the repeat runs, not every such curve was filed as active; the % refers to the signal ratio)
Chain of Estrogen receptor beta (Homo sapiens) (Q92731 whole entry, looked up): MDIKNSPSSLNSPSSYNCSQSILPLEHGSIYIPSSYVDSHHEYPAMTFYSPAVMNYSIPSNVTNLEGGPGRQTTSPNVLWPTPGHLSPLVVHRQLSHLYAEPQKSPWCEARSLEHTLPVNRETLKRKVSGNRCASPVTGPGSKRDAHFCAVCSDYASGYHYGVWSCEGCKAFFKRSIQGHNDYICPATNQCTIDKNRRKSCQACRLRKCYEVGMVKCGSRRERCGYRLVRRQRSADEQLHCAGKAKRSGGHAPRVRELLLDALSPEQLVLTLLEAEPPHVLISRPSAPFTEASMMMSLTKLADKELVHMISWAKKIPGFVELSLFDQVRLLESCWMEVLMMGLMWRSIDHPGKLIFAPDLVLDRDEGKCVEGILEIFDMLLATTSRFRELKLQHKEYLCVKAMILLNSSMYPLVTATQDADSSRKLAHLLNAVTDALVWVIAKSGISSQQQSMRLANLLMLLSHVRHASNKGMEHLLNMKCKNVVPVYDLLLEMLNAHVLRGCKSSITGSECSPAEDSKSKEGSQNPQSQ
Outline: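 ER-beta-UAS-bla HEK293T (GripTite) cells in 2% charcoal-stripped FBS medium were preincubated 6 hr at 37C, dosed with compound, then stimulated with 1 nM E2 (final) for 16 hr; beta-lactamase reporter read by B/G FRET fluorescence after 2 hr substrate loading.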

[15] = qHTS assay to identify small molecule antagonists of the estrogen receptor beta (ER-beta) signaling pathway - cell viability counter screen (AID 1259382); note: series mostly up to about 92 µM; nearly all actives have a fitted effect of over 55% in size
Outline: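 Viability is scored by CellTiter-Glo luminescence (30 min, room temperature) in ER-beta-UAS-bla HEK293T wells already read for reporter fluorescence. Compound exposure lasts 16 hr at 37C alongside 1nM 17-beta-estradiol in charcoal-stripped serum medium.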

[16] = qHTS assay to identify small molecule phospholipidosis (PLD) inducers (AID 1259344; active = well fitted curve in the direction sought with a large enough effect; an effect the other way counts as inactive or inconclusive)
Outline: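 After 4 h attachment on collagen I, HepG2 cells were dosed with compound alongside LipidTOX Red, kept 24 h at 37 C, fixed, and imaged for lamellar phospholipid pits.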

[17] = qHTS assay to identify small molecule HDAC inhibitors (AID 1259364);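 note: wild-type HCT-116 cells with endogenous class I/II HDAC activity; top concentration of the series differs between compounds; nearly all actives have a fitted effect of over 45% in size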
Outline: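 Quantitative high-throughput format: overnight-seeded HCT-116 cells got compounds for 2 hr at 37C; HDAC-Glo I/II reagent added, 30 min RT, luminescence measured.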

[18] = target: Estrogen receptor beta (Homo sapiens) (UniProt Q92731); experiment: qHTS assay to identify small molecule agonists of the estrogen receptor beta (ER-beta) signaling pathway (AID 1259377; active = well fitted activation curve with a large enough effect in the signal ratio in the repeat runs, not every such curve was filed as active; the % refers to the signal ratio)
Outline: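 Screening used GripTite ER-beta-UAS-bla cells held in 2% charcoal-stripped FBS medium. After overnight (16 hr) compound incubation at 37C, beta-lactamase activity was detected with a FRET substrate by fluorescence.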
% is set by controls: 0 for no effect and ±100 for the full control effect.

CC(C)NCCCC1(C(N)=O)c2ccccc2-c2ccccc21
inactive: Potency [1] | outcome [2] | Potency [3] | outcome [4] | outcome [5] | Potency [6] | Potency [7] | outcome [8] | Potency [9] | Potency [10] | Potency [11] | Potency [12] | outcome [13]

CCOC(=O)CCC(C)=O
inactive: Potency [1] | outcome [2] | Potency [3] | outcome [4] | outcome [5] | Potency [6] | Potency [7] | outcome [8] | outcome [14] | Potency [10] | Potency [11] | Potency [15] | Potency [12]

CCCN(CCC)CCc1cccc2c1CC(=O)N2
inactive: Potency [1] | outcome [2] | Potency [3] | Potency [16] | Potency [17] | outcome [5] | Potency [7] | outcome [8] | outcome [18] | outcome [14] | Potency [10] | Potency [11] | Potency [15] | outcome [13]

CCCCCCCCCCCCCC=O
inactive: cytotoxicity increase [1] 5.89% [at 6.97 µM] | activity change, negative = cytotoxicity [2] 4.83% [at 8.39 µM] | viability change, negative = cytotoxic [3] -0.255% [at 8.39 µM] | activity change, negative = inhibition [4] 5.09% [at 8.39 µM] | activity change, negative = cytotoxicity [5] 1.26% [at 8.39 µM] | viability change, negative = cytotoxic [7] 0.0972% [at 8.39 µM] | activity change, negative = inhibition [9] 13.4% [at 8.39 µM] | activation [18] 5.64% [at 8.39 µM] | activity, negative = inhibition [14] -23.6% [at 8.39 µM] | activity change, negative = cytotoxicity [10] -0.261% [at 8.39 µM] | activity change, negative = cytotoxicity [11] -3.43% [at 8.39 µM] | activity change, negative = cytotoxicity [15] -3.46% [at 8.39 µM] | activation [12] -0.924% [at 8.39 µM]

Oc1ccc(C2CNCCc3c2cc(O)c(O)c3Cl)cc1 (stereo not drawn)
inactive: Potency [1] | outcome [2] | Potency [3] | Potency [16] | Potency [17] | outcome [5] | Potency [7] | outcome [8] | Potency [9] | outcome [18] | outcome [14] | Potency [10] | Potency [11] | Potency [15] | outcome [13]

C=C[Si](OC(=C)C)(OC(=C)C)OC(=C)C
inactive: Potency [1] | outcome [2] | Potency [3] | outcome [4] | outcome [5] | Potency [6] | Potency [7] | outcome [18] | outcome [14] | Potency [10] | Potency [11] | Potency [15] | Potency [12]

C[N+](C)(C)CCCCCC[N+](C)(C)C
inactive: Potency [1] | outcome [2] | Potency [3] | Potency [16] | Potency [17] | outcome [5] | Potency [7] | outcome [8] | Potency [9] | Potency [10] | Potency [11] | Potency [15]

NC(=O)c1cn(Cc2c(F)cccc2F)nn1
inactive: Potency [1] | outcome [2] | Potency [3] | Potency [16] | outcome [5] | Potency [7] | outcome [8] | Potency [9] | outcome [18] | outcome [14] | Potency [10] | Potency [11] | Potency [15] | outcome [13]

COc1nc(N)nc2c1ncn2[C@@H]1O[C@H](CO)[C@@H](O)[C@@H]1O
inactive: Potency [1] | outcome [2] | Potency [3] | Potency [16] | Potency [17] | outcome [5] | Potency [6] | Potency [7] | outcome [8] | Potency [9] | outcome [18] | outcome [14] | Potency [10] | Potency [11] | Potency [15] | outcome [13]
